In paper PMC7862700, “An all-to-all approach to the identification of sequence-specific readers for epigenetic DNA modifications on cytosine”:

Legend:
Assay in all cases: DAPPL (digital affinity profiling via proximity ligation, sequencing); 10 mM Tris-HCl pH 7.5, 50 mM NaCl, 1 mM DTT, 4% glycerol, room temperature, 30 min; GST-TFs on glutathione beads, 16-mer random dsDNA library, 0.1% formaldehyde crosslink after washing; high values mean tight binding
FEV = biological target: T1, FEV (Homo sapiens, UniProt Q99581 1-238); details: protein: recombinant; tags: N-terminal GST; dsDNA, one strand shown
T1 sequence: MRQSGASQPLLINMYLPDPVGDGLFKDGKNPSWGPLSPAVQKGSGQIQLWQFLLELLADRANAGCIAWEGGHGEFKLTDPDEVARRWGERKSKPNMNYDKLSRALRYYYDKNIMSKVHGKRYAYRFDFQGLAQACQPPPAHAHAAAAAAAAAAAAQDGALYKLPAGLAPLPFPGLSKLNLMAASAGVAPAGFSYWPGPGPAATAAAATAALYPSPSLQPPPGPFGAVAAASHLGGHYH
How it was run: (§1)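 In yeast, human transcription factors were expressed with a GST fusion, then pulled down on glutathione beads and given DNA barcodes. Pooled with a tag-only sample, they were exposed to 200 nmole of a 16-mer random double-stranded DNA library (Tris/NaCl/DTT/glycerol buffer, room temperature, 30 min), washed, crosslinked with 0.1% formaldehyde, proximity-ligated using BsaI/T4 ligase for 1 h at 37 °C, PCR-amplified and read on an Illumina NextSeq500. Each hexamer's frequency of reads for a factor, divided by the matching frequency for the tag-only sample, gives the binding signal.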

ETV5 = ETV5 (Homo sapiens, UniProt P41161 1-510); details: protein: recombinant; tags: N-terminal GST; dsDNA, one strand shown
Chain of ETV5 (P41161 whole entry): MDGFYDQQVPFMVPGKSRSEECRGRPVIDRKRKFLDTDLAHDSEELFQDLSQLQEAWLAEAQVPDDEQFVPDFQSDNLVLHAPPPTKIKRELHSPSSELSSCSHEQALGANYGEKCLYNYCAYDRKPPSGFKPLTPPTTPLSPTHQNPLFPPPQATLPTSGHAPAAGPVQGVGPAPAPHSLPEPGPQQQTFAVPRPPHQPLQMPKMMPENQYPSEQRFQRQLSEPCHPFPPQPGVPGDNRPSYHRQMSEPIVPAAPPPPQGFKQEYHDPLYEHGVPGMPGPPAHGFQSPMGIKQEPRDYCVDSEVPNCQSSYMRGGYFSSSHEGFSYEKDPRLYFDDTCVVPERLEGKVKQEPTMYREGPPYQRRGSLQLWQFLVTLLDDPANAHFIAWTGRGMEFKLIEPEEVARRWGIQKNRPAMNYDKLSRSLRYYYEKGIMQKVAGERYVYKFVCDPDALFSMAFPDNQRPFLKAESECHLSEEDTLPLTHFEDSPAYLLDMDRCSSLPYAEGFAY
How it was run: as §1

HSF1 = HSF1 (Homo sapiens, UniProt Q00613 1-529); details: protein: recombinant; tags: N-terminal GST; chain copies: 3; dsDNA, one strand shown
Chain of HSF1 (Q00613 whole entry): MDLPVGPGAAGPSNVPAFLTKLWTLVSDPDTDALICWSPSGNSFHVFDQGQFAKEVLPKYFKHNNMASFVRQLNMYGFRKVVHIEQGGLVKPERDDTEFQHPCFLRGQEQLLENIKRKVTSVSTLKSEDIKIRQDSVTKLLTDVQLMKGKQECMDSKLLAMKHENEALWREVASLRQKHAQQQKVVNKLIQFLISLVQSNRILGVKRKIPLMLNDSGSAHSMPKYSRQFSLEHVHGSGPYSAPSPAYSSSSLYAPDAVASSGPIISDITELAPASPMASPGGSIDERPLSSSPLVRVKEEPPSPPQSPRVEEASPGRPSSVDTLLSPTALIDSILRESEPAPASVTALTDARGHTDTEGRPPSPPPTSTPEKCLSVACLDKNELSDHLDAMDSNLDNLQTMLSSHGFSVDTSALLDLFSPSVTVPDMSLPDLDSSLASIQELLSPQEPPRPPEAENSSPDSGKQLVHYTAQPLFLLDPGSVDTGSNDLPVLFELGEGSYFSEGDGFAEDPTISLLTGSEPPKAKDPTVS
How it was run: as §1

SPIC = biological target: T2, SPIC (Homo sapiens, UniProt Q8N5J4 1-248); details: protein: recombinant; tags: N-terminal GST; dsDNA, one strand shown
T2 sequence: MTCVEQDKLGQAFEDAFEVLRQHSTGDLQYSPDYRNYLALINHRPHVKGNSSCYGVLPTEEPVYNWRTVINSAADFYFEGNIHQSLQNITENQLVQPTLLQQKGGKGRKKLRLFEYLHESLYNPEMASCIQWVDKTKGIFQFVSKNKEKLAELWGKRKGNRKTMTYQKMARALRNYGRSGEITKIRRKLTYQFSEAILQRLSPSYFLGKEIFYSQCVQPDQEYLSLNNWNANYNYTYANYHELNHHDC
How it was run: as §1

ELF4 = ELF4 (Homo sapiens, UniProt Q99607 1-663); details: protein: recombinant; tags: N-terminal GST; dsDNA, one strand shown
Chain of ELF4 (Q99607 whole entry): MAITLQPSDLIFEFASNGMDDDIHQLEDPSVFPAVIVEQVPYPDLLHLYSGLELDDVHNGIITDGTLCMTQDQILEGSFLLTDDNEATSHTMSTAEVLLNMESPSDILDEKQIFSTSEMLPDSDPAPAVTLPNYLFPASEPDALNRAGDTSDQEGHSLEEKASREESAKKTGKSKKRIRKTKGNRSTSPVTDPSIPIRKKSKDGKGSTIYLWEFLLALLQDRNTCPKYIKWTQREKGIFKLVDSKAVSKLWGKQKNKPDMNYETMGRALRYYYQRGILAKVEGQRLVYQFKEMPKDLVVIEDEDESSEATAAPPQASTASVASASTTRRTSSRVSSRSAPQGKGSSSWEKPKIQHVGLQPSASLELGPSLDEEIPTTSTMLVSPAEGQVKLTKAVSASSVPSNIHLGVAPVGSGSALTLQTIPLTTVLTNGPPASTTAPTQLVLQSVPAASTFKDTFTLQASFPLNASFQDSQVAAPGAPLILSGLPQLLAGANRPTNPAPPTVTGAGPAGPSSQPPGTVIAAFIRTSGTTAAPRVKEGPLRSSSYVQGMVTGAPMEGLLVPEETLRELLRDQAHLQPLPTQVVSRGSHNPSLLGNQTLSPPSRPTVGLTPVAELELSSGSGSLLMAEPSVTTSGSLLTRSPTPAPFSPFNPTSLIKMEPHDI
How it was run: as §1

ELK4 = biological target: T3, ELK4 (Homo sapiens, UniProt P28324-2 1-405); details: protein: recombinant; tags: N-terminal GST; dsDNA, one strand shown
T3 sequence: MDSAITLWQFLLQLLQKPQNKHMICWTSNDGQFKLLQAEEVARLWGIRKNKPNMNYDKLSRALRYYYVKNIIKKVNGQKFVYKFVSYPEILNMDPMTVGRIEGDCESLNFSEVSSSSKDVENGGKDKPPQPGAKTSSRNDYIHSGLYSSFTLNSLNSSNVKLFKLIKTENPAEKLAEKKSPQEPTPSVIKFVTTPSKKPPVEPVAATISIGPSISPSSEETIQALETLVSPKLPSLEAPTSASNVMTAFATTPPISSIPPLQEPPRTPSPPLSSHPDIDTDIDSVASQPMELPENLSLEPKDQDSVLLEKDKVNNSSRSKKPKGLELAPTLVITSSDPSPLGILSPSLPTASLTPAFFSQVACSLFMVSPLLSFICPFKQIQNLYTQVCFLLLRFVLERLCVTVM
How it was run: as §1

ETV2 = biological target: T4, ETV2 (Homo sapiens, UniProt O00321 1-342); details: protein: recombinant; tags: N-terminal GST; dsDNA, one strand shown
T4 sequence: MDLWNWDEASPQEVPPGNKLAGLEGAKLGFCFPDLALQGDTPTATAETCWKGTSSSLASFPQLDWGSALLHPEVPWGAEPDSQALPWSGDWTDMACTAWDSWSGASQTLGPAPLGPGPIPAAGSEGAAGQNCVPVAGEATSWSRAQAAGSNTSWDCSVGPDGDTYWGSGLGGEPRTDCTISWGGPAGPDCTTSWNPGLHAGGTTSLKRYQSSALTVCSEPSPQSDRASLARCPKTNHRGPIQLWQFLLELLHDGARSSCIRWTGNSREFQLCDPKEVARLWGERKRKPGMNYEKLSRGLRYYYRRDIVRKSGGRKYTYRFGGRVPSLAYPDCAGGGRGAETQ
How it was run: as §1

ELF3 = biological target: T5, ELF3 (Homo sapiens, UniProt P78545 1-371); details: protein: recombinant; tags: N-terminal GST; dsDNA, one strand shown
T5 sequence: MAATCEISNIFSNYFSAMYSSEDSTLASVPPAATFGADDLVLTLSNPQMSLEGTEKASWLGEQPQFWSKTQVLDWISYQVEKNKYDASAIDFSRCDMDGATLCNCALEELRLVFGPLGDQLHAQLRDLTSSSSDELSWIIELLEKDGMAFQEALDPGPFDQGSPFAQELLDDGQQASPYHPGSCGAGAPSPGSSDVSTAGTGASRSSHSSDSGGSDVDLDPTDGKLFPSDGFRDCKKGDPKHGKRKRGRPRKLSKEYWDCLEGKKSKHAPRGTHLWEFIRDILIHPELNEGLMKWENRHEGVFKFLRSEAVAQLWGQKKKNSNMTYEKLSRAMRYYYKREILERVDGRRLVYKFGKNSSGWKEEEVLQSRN
How it was run: as §1

CRX = CRX (Homo sapiens, UniProt O43186 1-299); details: protein: recombinant; tags: N-terminal GST; dsDNA, one strand shown
Chain of CRX (O43186 whole entry): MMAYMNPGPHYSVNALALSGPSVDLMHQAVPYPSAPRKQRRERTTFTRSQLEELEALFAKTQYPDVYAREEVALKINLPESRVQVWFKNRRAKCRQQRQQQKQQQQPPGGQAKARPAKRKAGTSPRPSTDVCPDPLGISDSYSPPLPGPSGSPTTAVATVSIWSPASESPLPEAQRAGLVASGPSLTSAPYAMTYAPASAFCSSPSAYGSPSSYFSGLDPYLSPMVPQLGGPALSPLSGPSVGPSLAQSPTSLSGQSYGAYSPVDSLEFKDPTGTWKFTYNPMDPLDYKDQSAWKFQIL
How it was run: as §1

ETV1 = ETV1 (Homo sapiens, UniProt P50549 1-477); details: protein: recombinant; tags: N-terminal GST; dsDNA, one strand shown
Chain of ETV1 (P50549 whole entry): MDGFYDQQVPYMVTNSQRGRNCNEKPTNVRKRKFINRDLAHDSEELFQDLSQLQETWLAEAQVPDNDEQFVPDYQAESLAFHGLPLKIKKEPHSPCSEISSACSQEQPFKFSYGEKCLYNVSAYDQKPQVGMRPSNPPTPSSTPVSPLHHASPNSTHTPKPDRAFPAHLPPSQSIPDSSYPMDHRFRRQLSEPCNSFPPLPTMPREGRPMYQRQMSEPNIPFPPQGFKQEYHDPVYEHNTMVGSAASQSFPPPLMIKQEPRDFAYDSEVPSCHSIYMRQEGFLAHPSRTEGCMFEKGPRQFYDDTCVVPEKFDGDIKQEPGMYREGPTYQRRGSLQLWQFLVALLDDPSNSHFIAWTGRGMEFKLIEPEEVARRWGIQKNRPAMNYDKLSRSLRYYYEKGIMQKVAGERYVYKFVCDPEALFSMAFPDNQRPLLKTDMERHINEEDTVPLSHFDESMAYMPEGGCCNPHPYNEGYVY
How it was run: as §1

ERF = biological target: T6, ERF (Homo sapiens, UniProt P50548 1-548); details: protein: recombinant; tags: N-terminal GST; dsDNA, one strand shown
T6 sequence: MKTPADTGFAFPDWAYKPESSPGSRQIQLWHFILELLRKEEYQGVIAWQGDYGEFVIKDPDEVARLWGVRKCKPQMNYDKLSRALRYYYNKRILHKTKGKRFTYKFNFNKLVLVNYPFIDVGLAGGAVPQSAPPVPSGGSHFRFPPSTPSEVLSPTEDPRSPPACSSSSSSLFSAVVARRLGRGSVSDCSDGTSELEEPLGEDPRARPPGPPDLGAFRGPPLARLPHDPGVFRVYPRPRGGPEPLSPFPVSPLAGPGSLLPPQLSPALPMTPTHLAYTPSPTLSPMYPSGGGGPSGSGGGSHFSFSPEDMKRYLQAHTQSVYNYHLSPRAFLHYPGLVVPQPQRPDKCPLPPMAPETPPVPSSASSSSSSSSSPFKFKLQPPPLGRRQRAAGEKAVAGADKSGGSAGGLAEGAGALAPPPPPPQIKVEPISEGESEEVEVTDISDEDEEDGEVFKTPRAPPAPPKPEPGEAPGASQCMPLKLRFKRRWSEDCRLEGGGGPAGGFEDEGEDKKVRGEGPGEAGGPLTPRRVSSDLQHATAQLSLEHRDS
How it was run: as §1

ETV3L = biological target: T7, ETV3L (Homo sapiens, UniProt Q6ZN32 1-361); details: protein: recombinant; tags: N-terminal GST; dsDNA, one strand shown
T7 sequence: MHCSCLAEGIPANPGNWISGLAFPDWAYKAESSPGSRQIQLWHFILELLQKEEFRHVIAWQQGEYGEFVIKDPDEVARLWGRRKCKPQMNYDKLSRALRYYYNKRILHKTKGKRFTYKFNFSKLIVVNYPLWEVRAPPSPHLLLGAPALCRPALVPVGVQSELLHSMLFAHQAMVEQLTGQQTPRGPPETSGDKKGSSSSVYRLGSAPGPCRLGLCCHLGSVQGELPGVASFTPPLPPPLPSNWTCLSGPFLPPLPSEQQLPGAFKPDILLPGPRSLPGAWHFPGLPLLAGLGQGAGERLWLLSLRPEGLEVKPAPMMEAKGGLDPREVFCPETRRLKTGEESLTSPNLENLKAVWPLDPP
How it was run: as §1

ETS2 = biological target: T8, ETS2 (Homo sapiens, UniProt P15036 1-469); details: protein: recombinant; tags: N-terminal GST; dsDNA, one strand shown
T8 sequence: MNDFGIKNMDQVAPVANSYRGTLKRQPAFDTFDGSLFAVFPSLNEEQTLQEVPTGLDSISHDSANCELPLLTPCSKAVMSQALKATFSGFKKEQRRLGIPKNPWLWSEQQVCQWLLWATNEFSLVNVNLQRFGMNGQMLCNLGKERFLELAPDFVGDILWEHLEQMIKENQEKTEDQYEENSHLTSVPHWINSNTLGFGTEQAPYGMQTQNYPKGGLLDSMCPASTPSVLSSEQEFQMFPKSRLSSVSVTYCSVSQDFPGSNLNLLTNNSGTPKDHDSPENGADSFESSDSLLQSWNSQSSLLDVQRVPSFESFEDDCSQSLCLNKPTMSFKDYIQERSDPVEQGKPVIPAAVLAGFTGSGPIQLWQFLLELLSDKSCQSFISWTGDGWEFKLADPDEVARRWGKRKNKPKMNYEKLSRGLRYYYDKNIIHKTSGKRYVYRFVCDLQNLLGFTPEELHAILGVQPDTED
How it was run: as §1

SPDEF = biological target: T9, SPDEF (Homo sapiens, UniProt O95238 1-335); details: protein: recombinant; tags: N-terminal GST; dsDNA, one strand shown
T9 sequence: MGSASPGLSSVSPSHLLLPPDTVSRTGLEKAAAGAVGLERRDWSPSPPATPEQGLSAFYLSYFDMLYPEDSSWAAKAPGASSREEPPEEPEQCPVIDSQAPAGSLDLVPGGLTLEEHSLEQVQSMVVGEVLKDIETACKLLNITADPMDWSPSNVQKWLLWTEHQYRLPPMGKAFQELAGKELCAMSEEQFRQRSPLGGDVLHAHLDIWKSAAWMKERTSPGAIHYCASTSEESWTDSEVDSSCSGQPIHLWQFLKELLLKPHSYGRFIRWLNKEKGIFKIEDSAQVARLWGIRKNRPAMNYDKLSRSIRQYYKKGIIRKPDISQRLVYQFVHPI
How it was run: as §1

ETV7 = biological target: T10, ETV7 (Homo sapiens, UniProt Q9Y603 1-341); details: protein: recombinant; tags: N-terminal GST; dsDNA, one strand shown
T10 sequence: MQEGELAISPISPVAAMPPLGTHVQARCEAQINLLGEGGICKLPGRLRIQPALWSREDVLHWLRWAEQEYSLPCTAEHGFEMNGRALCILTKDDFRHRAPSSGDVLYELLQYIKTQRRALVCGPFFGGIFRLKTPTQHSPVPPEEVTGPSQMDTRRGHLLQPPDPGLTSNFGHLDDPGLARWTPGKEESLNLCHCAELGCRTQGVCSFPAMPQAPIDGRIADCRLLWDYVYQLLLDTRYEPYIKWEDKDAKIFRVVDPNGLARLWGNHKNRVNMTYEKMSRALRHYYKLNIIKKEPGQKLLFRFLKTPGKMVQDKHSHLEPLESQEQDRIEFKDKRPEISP
How it was run: as §1

ELF5 = biological target: T11, ELF5 (Homo sapiens, UniProt Q9UKW6-2 1-255); details: protein: recombinant; tags: N-terminal GST; dsDNA, one strand shown
T11 sequence: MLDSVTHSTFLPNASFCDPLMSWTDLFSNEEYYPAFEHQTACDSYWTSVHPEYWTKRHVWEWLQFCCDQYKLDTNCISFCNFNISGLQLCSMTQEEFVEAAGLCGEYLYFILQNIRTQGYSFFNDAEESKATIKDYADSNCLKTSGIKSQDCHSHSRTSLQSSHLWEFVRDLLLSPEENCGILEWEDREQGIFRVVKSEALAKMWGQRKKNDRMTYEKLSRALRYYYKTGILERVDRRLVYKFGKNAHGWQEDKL
How it was run: as §1

ETV3 = biological target: T12, ETV3 (Homo sapiens, UniProt P41162-2 1-143); details: protein: recombinant; tags: N-terminal GST; dsDNA, one strand shown
T12 sequence: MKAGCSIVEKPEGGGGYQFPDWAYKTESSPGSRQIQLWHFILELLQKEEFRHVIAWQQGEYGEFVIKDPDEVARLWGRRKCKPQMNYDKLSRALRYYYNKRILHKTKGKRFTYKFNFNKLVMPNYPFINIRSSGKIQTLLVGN
How it was run: as §1

ETV6 = ETV6 (Homo sapiens, UniProt P41212 1-452); details: protein: recombinant; tags: N-terminal GST; dsDNA, one strand shown
Chain of ETV6 (P41212 whole entry): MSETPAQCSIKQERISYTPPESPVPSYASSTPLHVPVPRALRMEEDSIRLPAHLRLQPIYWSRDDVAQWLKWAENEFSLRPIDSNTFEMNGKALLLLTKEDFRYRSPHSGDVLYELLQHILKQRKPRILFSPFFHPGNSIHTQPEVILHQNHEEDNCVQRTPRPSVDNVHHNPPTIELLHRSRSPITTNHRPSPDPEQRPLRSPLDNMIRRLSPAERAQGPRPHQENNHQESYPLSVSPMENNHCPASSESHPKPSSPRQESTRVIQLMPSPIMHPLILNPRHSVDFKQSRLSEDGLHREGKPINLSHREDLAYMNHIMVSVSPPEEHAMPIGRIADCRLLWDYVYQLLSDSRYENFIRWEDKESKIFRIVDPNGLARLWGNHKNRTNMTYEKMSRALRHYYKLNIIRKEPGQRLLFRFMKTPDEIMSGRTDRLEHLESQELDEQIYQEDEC
How it was run: as §1

Q: For AGCTTC, which binding signal (FEV) is on record?
A: 1.84 fold enrichment (6-mer frequency, TF over GST control)

Q: What about the binding signal (ETV5) of the same sequence?
A: 1.85 fold enrichment (6-mer frequency, TF over GST control)

Q: And the binding signal (HSF1)?
A: 1.93 fold enrichment (6-mer frequency, TF over GST control)

Q: What about the binding signal (SPIC) of the same sequence?
A: 1.75 fold enrichment (6-mer frequency, TF over GST control)

Q: What about the binding signal (ELF4) of the same sequence?
A: 1.67 fold enrichment (6-mer frequency, TF over GST control)

Q: What about the binding signal (ELK4) of the same sequence?
A: 1.64 fold enrichment (6-mer frequency, TF over GST control)

Q: And the binding signal (ETV2)?
A: 1.74 fold enrichment (6-mer frequency, TF over GST control)

Q: And the binding signal (ELF3)?
A: 1.58 fold enrichment (6-mer frequency, TF over GST control)

Q: What about the binding signal (CRX) of the same sequence?
A: 1.62 fold enrichment (6-mer frequency, TF over GST control)

Q: And the binding signal (ETV1)?
A: 1.62 fold enrichment (6-mer frequency, TF over GST control)

Q: What about the binding signal (ERF) of the same sequence?
A: 1.75 fold enrichment (6-mer frequency, TF over GST control)

Q: What about the binding signal (ETV3L) of the same sequence?
A: 1.64 fold enrichment (6-mer frequency, TF over GST control)

Q: And the binding signal (ETS2)?
A: 1.77 fold enrichment (6-mer frequency, TF over GST control)

Q: What about the binding signal (SPDEF) of the same sequence?
A: 1.67 fold enrichment (6-mer frequency, TF over GST control)

Q: What about the binding signal (ETV7) of the same sequence?
A: 1.65 fold enrichment (6-mer frequency, TF over GST control)

Q: What about the binding signal (ELF5) of the same sequence?
A: 2.21 fold enrichment (6-mer frequency, TF over GST control)

Q: What about the binding signal (ETV3) of the same sequence?
A: 1.77 fold enrichment (6-mer frequency, TF over GST control)

Q: And the binding signal (ETV6)?
A: 1.84 fold enrichment (6-mer frequency, TF over GST control)
